The results in this text go back to PubChem BioAssay (NCI).

About 83,000 compounds went through this panel and 20% of them were active in at least one assay; those are over-represented in the sample as a whole.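 Cell lines were cultured in 96-well plates, exposed to a single compound concentration, and assessed for percent growth 48 hours later.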 Active and inactive are the calls of the source. *1 amine or outer side, *2 acyl side, *3 side chain or, on linkers, in order; H or OH if unused. Where a SMILES comes first, the peptide text is derived from it. Bridges are numbered along the chain shown (N, C = ends). Roman numbers before positions name the chains, in order. [ ]: non-standard residue; d: D form. Actinocin(1to9) = Cc1c2oc3c(C)ccc(C(=O)[*:2])c3nc-2c(C(=O)[*:1])c(N)c1=O; NMeV = CN[CH](C(=O)O)C(C)C; Sar = CNCC(=O)O

This assay relates to NCI/ADR-RES ovarian. Description: NCI-60 one-dose screen, 48 h (100 = growth as untreated, 0 = no growth, -100 = all killed). The following applies: 10 µM unless noted. As to the method:
Growth inhibition of the NCI/ADR-RES human […] tumor cell line is measured as a screen for anti-cancer activity. Cells are grown in 96 well plates and exposed to the test compound for 48 hours. Compounds are tested at a single concentration, which is 10^-5 M for most compounds. The reported endpoint is percent growth (GI% or GIPRCNT), where numbers from 0 - 100% represent growth inhibition, and numbers from -100% - 0 represent cell death. For example, a value of 40 represents 60% growth inhibition. A value of 0 means no net growth occurred over the course of the experiment. A value of -40 indicates 40% of cells at the beginning of the experiment died by the end of the experiment. A value of -100 means all cells are dead at the end of the experiment.
NCI-60 Human Tumor Cell Lines Screen was performed using the standard one-dose NCI protocol, which is described in more detail at https://dtp.cancer.gov/discovery_development/nci-60/default.htm.
Compounds with GIPRCNT values below 10 were considered active. Activity score was based on GIPRCNT using the following formula: […]
Score is 0 for GIPRCNT values of 100 or above, 50 for GIPRCNT values of 0, and 100 for GIPRCNT values of -100.
In the case of `CCc1cnc2ccccc2c1/C=C/c1ccc(N(C)C)cc1`, the growth is 21.8% (inactive). Under `Cc1nnc(N/N=C/c2ccc([N+](=O)[O-])o2)[nH]c1=O` stands 8.65% (active); under `CCCCCCCCCCCC[N+]1(CCCCCCCCCCCC)CCCC(C)C1` (stereo not given), 19.6% (inactive); under `CCC1C[N+]2=C(c3cc(OC)c(OC)cc3CC2)c2c1cc1n2CCc2cc(OC)c(OC)cc2-1` (stereo not given), 101% (inactive). In the case of `CN(C)CCN(C)CC(C)(C)C(=O)/C=C/c1ccc(Cl)c(Cl)c1`, the growth is -47.2% [100 µM] (active).

Turning to `CC1C(c2ccccc2)OCCN1C(=S)Nc1ccc(S(=O)(=O)N2CCCCC2)cc1` (stereo not given), the growth is 92.4% (inactive). For the molecule `CN(C)c1ccc(/C=C/c2ccnc3ccccc23)cc1`, the growth was 29.3% (inactive). The same measure for `O=C1c2ccccc2Cc2cccc(Cl)c21`: 96% (inactive); for `O=C(c1ccccc1)C(O)C(Br)(CBr)c1ccccc1` (stereo not given): 91.6% (inactive). `Cc1cc(Br)c2nsnc2c1[N+](=O)[O-]`: the growth is 50.5% (inactive). Under `O=C(c1ccccc1)N(CCCl)C(=O)N(CCCl)C(=O)c1ccccc1` stands 91.8% (inactive); under `NC(=S)N/N=C/c1ncccc1O`, -27.4% (active).

Take `Cc1cc(N/N=C/c2ccccn2)nc2ccccc12`: the growth was 7.9% (active).

As for `CC1(C)OCC(COC(c2ccccc2)(c2ccccc2)c2ccccc2)O1` (stereo not given), the growth is 103% (inactive).

For the molecule `CCCCOS(=O)(=O)c1ccccc1`, the growth was 107% (inactive). With `CCCCCCCCCCCCCCCc1ccc(C(=O)C[n+]2ccccc2)cc1`, the growth was -21.5% (active). With `COC1=CC(=O)c2c(O)c3c(c(O)c2C1=O)CC(C)(O)OC3` (stereo not given), the growth is -4.8% (active). Under `CCN(CC)c1ccc(/C=C\C(=O)c2ccc(NC(C)=O)cc2)cc1` stands 37.9% (inactive). In the case of `CCCCCCCCCCCC1N=C(N)N=C(N)N1c1cccc(Br)c1` (stereo not given), the growth was 105% (inactive). In the case of `O=C1C=C(Cl)C(=O)c2ccccc21`, the growth was 102% (inactive). Regarding `CN(C)c1ccc(C(C#N)(c2ccccc2)c2ccc(N(C)C)cc2)cc1`, the growth is 73.8% (inactive). Consider `Cc1cc(C(=C2C=CC(=Nc3ccccc3)C=C2)c2ccc(Nc3ccccc3)cc2)ccc1N`, for which the growth was -46.7% (active). In the case of `COc1ccc(C(OCC2OC(n3ccc(NC(=O)c4ccccc4)nc3=O)C(O)C2O)(c2ccccc2)c2ccccc2)cc1` (stereo not given), the growth was 38.1% (inactive). For `Nc1cccc2cccc([N+](=O)[O-])c12`, the growth is 103% (inactive). In the case of `CC(=O)C1Cc2ccccc2C1=O` (stereo not given), the growth is 104% (inactive).

Take `N=C1C=C(N)C(=O)c2ccccc21`: the growth was -76.4% (active). In the case of `Clc1ccccc1C(c1ccccc1)(c1ccccc1)n1ccnc1`, the growth is 33.1% (inactive). The same measure for `CN(C)c1ccc(C(=C2C=CC(=[N+](C)C)C=C2)c2ccc(N(C)C)cc2)cc1`: -18.8% (active); for `O=C1C=CC(=O)c2c(O)c(CO)c(CO)c(O)c21`: 97.2% (inactive); for `Cc1cc(C)c([I+]c2c(C)cc(C)cc2C)c(C)c1`: 78% (inactive). Turning to `CCN(CC)CCNC(Cc1ccccc1)c1ccc(OCc2ccccc2)cc1` (stereo not given), the growth is 76.1% (inactive).

Regarding `O=[N+]([O-])c1cc(-c2ccccc2)c(O)c([N+](=O)[O-])c1`, the growth was 94.7% (inactive). Consider `O=C(CCl)N1c2ccccc2Sc2c1ccc1ccccc21`, for which the growth was 75.3% (inactive).

Turning to `Cc1c(O)ccc(SC#N)c1C`, the growth is 106% (inactive). As to `CC(C)(C)c1ccc(O)c(Br)c1`, the growth was 100% (inactive). Under `Cc1ccc(NC2=CC(=O)C(=O)c3ccccc32)cc1` stands 19.3% (inactive); under `CCCCCCC1N=C(N)N=C(N)N1c1cccc(Cl)c1` (stereo not given), 111% (inactive).

Consider `CCC(C)C1NC(=O)C(NC(=O)c2c3nc4c(C(=O)NC5C(=O)NC(C(C)CC)C(=O)N6CCCC6C(=O)N(C)CC(=O)N(C)C(C(C)C)C(=O)OC5C)ccc(C)c4oc-3c(C)c(=O)c2N)C(C)OC(=O)C(C(C)C)N(C)C(=O)CN(C)C(=O)C2CCCN2C1=O` (stereo not given) (I: TIP[Sar][NMeV] / II: TIP[Sar][NMeV]; ester I:1-I:C, II:1-II:C; linker I:N-II:N via Actinocin(1to9); configuration not given here), for which the growth was -42.7% (active). Take `CCOC(=O)C1=NN(c2ccccc2)C(=O)/C1=C\N1C(=O)/C(=C/c2cccc(O)c2)SC1=S`: the growth is 99.3% (inactive). Consider `C(=N\Nc1ccc2ccccc2n1)/c1ccccn1`, for which the growth was 18.6% (inactive).
